Measurements taken from the supplement of paper PMC6555819.

Assays:
Assay in all cases: PBM binding z-score (relative to random genomic background probes); higher = stronger binding; sequences stand for … in GC…GCGATTGACAGCGTAGAATGAAGG
[1] = system: RARb homodimer (NR concentration 270 nM)
Method in brief: (§1)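 Ligand-free nuclear receptor dimers were applied to custom Agilent 4×180K protein-binding microarrays whose double-stranded probes carried direct-repeat seeds, single-nucleotide variants, half-site ablations and random human genomic background sequences in 34-nt variable regions. Incubation lasted 1 h. Binding z-scores were computed against the random background probes from regression-normalized fluorescence.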

[2] = system: RARg:RXRa (NR concentration 270 nM, RXRa partner concentration 90 nM)
Method in brief: as §1

[3] = system: RARg homodimer (NR concentration 270 nM)
Method in brief: as §1

[4] = system: RXRa DBDmut IVT, anti-RXR (DBD mutation: RXRa K156A/R161A, NR concentration 90 nM)
Method in brief: as §1

[5] = system: RXRa homodimer (NR concentration 180 nM)
Method in brief: as §1

[6] = system: THRa:RXRa (NR concentration 90 nM, RXRa partner concentration 90 nM)
Method in brief: as §1

[7] = system: THRa homodimer (NR concentration 90 nM)
Method in brief: as §1

[8] = system: VDR homodimer (NR concentration 270 nM)
Method in brief: as §1

Sequence	PBM binding z-score [1]	PBM binding z-score [2]	PBM binding z-score [3]	PBM binding z-score [4]	PBM binding z-score [5]	PBM binding z-score [6]	PBM binding z-score [7]	PBM binding z-score [8]
CGTCCAAGGTCGGCAGGTCAGTGAAAGCGACGTG	3.1	3.38	3.66	1.36	2.08	2.13	0.0758	0.171
ATATATAGGTTATCGGGTCATTCAGTTTGCGCAT	3.49	3.74	2.97	2.18	4.13	3.51	3.2	4.39
GCATATACGTAATACAAGGTGAAAGTCCGATTGT	0.656	0.54	0.62	0.892	0.528	2.44	1.16	0.207
TCTTGTAGATCAGGAGGTTAAGAAAGCTGGCCAA	0.528	0.46	0.00207	0.445	1.29	0.711	-0.548	-0.308
AGAATGTGGTTATACGTAGATCAGGGAAGAAAGT	0.494	0.184	0.305	0.187	-0.0859	0.207	0.0442	-0.179
GCTCGGAGGACAACGTCAGAGCTTTGTCCGTAGA	-0.35	-0.399	0.158	0.00939	-0.87	0.242	-0.468	-0.803
ATATGTAGGATACATCCGGGTCATTCAGGCTATG	2.18	1.58	1.43	0.223	1.95	2.99	1.95	2.23
ATCGAAAGGTCGACGAGGTGTGTATACACCGTTT	2.54	4.07	3.97	1.18	4.14	2.22	-0.542	0.527
ATCGACAGGTCGAAGGTGAGTATACCCACCCGAA	0.661	1.8	1.51	-0.283	2.37	0.716	-0.432	-0.198
CCTTATGGGTCACTCCAGGTTATAGCATCGGAGT	2.87	3.68	3.9	0.586	3.31	4.85	0.288	0.918
CCGAGTAGGTTATGGCGCATTCAGGCAACGGTGA	0.598	0.0806	0.1	-0.0161	0.365	0.169	0.321	-0.2
GCGACTGGGGCATCAGCAGGTTACTATAACTTAA	0.782	0.807	0.379	0.136	0.331	0.816	0.104	0.0737
ATATGTAGATTATCGGGTCATTCAGTTTGCGCAT	2.3	1.94	1.35	1.21	2.45	3.14	2.5	4.05
ATCTCTAGGCAAAAGTTCAGTGAATCCCGAGGAT	2.4	1.66	1.69	0.479	1.02	0.622	-0.181	0.923
